Test results as given in PubChem BioAssay (NCATS).
Where “and” joins values, the source holds several entries; their conditions need not be identical. Identical values can stand only once. Results filed as inconclusive are left out. Calls of active or inactive are those of the source. Unless noted, calls come from the whole dose curve; as a rule, active = well fitted curve in the direction sought with a large enough effect; inconclusive = small, poorly fitted or top-dose-only effect, or another doubt; inactive = no such curve, though single readings can be large; an effect the other way counts as inactive or inconclusive.

What was measured:
[1] = Cell Viability - BJ (AID 421; calls by dose curve;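 note: potency is the fitted concentration of half-maximal effect; cells exposed to compound for 40 hours at 37 °C before readout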); details: BJ fibroblast viability, qHTS
Summary of the method: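 Luminescent ATP signal (CellTiter-Glo, 20 min at room temperature) served as the read-out of viable BJ cells after 40 hours of compound treatment. Responses were scaled between DMSO and 100 uM tamoxifen, and AC50 values were obtained by Hill modeling.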

[2] = Cell Viability - Jurkat (AID 426;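 active = dose-dependent loss of cell ATP signal giving a full or clear fitted curve, ranked by lower potency value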;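 note: potency is the fitted concentration of half-maximal effect; cells exposed to compound for 40 hours at 37 °C before ATP read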); details: qHTS
Summary of the method: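 Cytotoxicity was scored as loss of cellular ATP, measured by luciferase-based luminescence, in Jurkat clone E6-1 cells after 40 h compound treatment; tamoxifen and doxorubicin served as positive controls.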

[3] = Cell Viability - HepG2 (AID 433; calls by dose curve;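 note: potency is the fitted concentration of half-maximal effect; potency for ATP loss meaning cytotoxicity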); details: qHTS
Summary of the method: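 Read-out is luciferase-based quantitation of cellular ATP as a measure of viable HepG2 cells after 40 h treatment at 37 °C. Signal decrease is scaled between DMSO-only and 100 uM tamoxifen controls, with AC50 fitted by the Hill equation.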

[4] = Cell Viability - SK-N-SH (AID 435; calls by dose curve;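 note: potency is the fitted concentration of half-maximal effect; compound exposure lasted 40 h at 37 °C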); details: SK-N-SH neuroblastoma cell viability qHTS
Summary of the method: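 Luminescent ATP signal served as the viability read-out after 40 hours of compound treatment of human neuroblastoma SK-N-SH cells. Concentration-response data, scaled between DMSO and 100 uM tamoxifen, gave AC50 values by standard Hill modeling.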

[5] = target: Mitogen-activated protein kinase 10 (Mus musculus) (UniProt Q61831); assay: JNK3 AlphaScreen Assay (AID 530; active = well fitted curve in either direction with a large enough effect, not every such curve was filed as active;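 note: kinase came from lysate of stimulated human HepG2 cells; signal reports phosphorylation of biotinylated GST-cJun 1-79 at Ser73 with 10 µM ATP; % is set by controls: 0 for no effect and ±100 for the full control effect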); details: JNK3 lysate, c-Jun phosphorylation; series mostly up to 57.1 µM
Summary of the method: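 HepG2 lysate (IL-1b/TNFa pre-activated) + biotin-GST-cJun 1-79 + anti-pSer73 cJun; cpd titration, 15 min RT; ATP 10 uM start; Tris pH 7.6, MgCl2, DTT, vanadate; beads in EDTA buffer; AlphaScreen.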

[6] = Cell Viability - N2a (AID 540); details: N2a mouse neuroblastoma cell viability; activity change, negative = cytotoxicity: at 92.2 µM (top of the series);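 note: cells exposed to compound for 40 h at 37 °C; plate controls were DMSO alone for no effect and tamoxifen control for full effect; nearly all actives have a fitted effect of over 45% in size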
Summary of the method: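 In this qHTS cytotoxicity screen, ATP-dependent luciferase luminescence reports viable N2a cells after a 40 hr compound exposure in complete culture medium. Potencies are AC50 values from standard Hill equation fits.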

[7] = Cell Viability - NIH 3T3 (AID 541); details: NIH 3T3 cell viability, qHTS; activity change, negative = cytotoxicity: at 92.2 µM (top of the series);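 note: plate controls were DMSO alone for no effect and tamoxifen positive control for full effect; nearly all actives have a fitted effect of over 25% in size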
Summary of the method: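 In this cytotoxicity screen, acute toxicity is scored as an ATP drop measured by CellTiter-Glo in NIH 3T3 fibroblasts following a 40 hr, 37 °C incubation with compound.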

[8] = Cell Viability - HUV-EC-C (AID 542); details: HUV-EC-C endothelial cell viability, qHTS; series mostly up to 92.2 µM; note: % is set by controls: 0 for no effect and ±100 for the full control effect; nearly all actives have a fitted effect of over 35% in size
Summary of the method: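 Concentration-dependent ATP loss in HUV-EC-C cells is the measure. Exposure lasts 40 hr at 37 °C; luminescence follows CellTiter-Glo addition, and Hill fits give AC50.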

[9] = Cell Viability - H-4-II-E (AID 543); details: H-4-II-E rat hepatoma viability; series mostly up to 92.2 µM; note: % is set by controls: 0 for no effect and ±100 for the full control effect; nearly all actives have a fitted effect of over 35% in size
Summary of the method: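 AC50 from Hill-modelled qHTS concentration-response curves. H-4-II-E rat hepatoma cells in complete medium, 40 hr exposure at 37 °C, viability by CellTiter-Glo ATP luminescence.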

[10] = Cell Viability - SH-SY5Y (AID 544); details: SH-SY5Y neuroblastoma cell viability; series mostly up to 92.2 µM; note: nearly all actives have a fitted effect of over 55% in size
Summary of the method: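 Quantitative HTS in SH-SY5Y neuroblastoma cells, 40 hr treatment at 37 °C, ATP content by luciferase luminescence; AC50 from Hill fits.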

[11] = Cell Viability - Renal Proximal Tubule (AID 545); details: renal proximal tubule cells viability, primary cells of rat origin; at 91.7 µM (top of the series); note: nearly all actives have a fitted effect of over 40% in size
Summary of the method: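 Luminescent ATP signal (CellTiter-Glo) served as the viability read-out after 40 hr compound exposure of freshly isolated rat proximal tubule cells at 37 °C. Concentration-dependent ATP loss was fitted with the Hill equation to give AC50.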

[12] = Cell Viability - Mesenchymal (AID 546); details: mesenchymal cells viability, qHTS; activity change, negative = cytotoxicity: at 91.7 µM (top of the series);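 note: cells exposed to compound for 40 hours before reading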
Summary of the method: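 Human renal mesenchymal cells (glomerulus-derived), 1000 cells/well, 5 hr 37 °C pre-incubation; compound 40 hr, 37 °C; CellTiter-Glo, 20 min RT; luminescence; AC50 via Hill equation.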

[13] = Cellular Toxicity (caspase-3) HepG2 (AID 654); details: HepG2 caspase-3 activation, luminescence, 0% = DMSO only, 100% = tamoxifen; series mostly up to 92.2 µM;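 note: cells exposed to compound for 16 hours before reading; 0% = DMSO alone and 100% = caspase signal from 100 µM tamoxifen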
Summary of the method: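 Concentration-response AC50 values reflect caspase-3/7 induction in HepG2 cells after 16 hours of compound exposure, quantified by luminescence from liberated aminoluciferin and referenced to 100 uM tamoxifen as full stimulation.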

[14] = Cellular Toxicity (caspase-3) Jurkat (AID 655); details: Jurkat caspase-3 activation, luminescence, DMSO = 0%, tamoxifen = 100%; at 92.2 µM (top of the series);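 note: cells exposed to compound for 16 h at 37 °C before reading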
Summary of the method: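 5000 Jurkat cells/well; compound 16 hr, 37 °C; Caspase-Glo 3/7 added, 20 min RT; luminescence read. Norm: DMSO = 0%, tamoxifen 100 uM = 100%. AC50, Hill model.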

[15] = Cellular Toxicity (caspase-3) HUV-EC-C (AID 656); details: HUV-EC-C cells, caspase-3 activation (apoptosis), vehicle = 0, 100 µM tamoxifen = 100%; series mostly up to 92.2 µM
Summary of the method: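 qHTS; HUV-EC-C, 1000 cells/well; 5 hr settle, 16 hr cmpd, 37°C; Caspase-Glo 3/7, 20 min RT; luminescence. Norm: DMSO = 0%, tamoxifen 100 uM = 100%. Hill-fit AC50.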

[16] = Cellular Toxicity (caspase-3) SHSY5Y (AID 657); details: SH-SY5Y caspase-3 activation, DMSO zero, 10 µM staurosporine = 100%; series mostly up to 91.7 µM
Summary of the method: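 qHTS, SH-SY5Y, 1500 cells/well, 5 h pre-incubation 37 °C; compound 16 h 37 °C; Caspase-Glo 3/7 1 h RT; luminescence. Norm.: DMSO = 0, 10 uM staurosporine = 100%. Hill fit → AC50.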

[17] = Cellular Toxicity (caspase-3) BJ (AID 658); details: BJ fibroblasts, luminescence, normalized: DMSO 0%, staurosporine 100%; series mostly up to 91.7 µM
Summary of the method: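 qHTS, BJ fibroblasts, 1000 cells/well; 5 hr preincubation, 16 hr compound, 37 °C; Caspase-Glo 3/7 reagent, 1 hr RT; luminescence. DMSO = 0%, 10 uM staurosporine = 100%. Hill-equation AC50.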

[18] = Cellular Toxicity (caspase-3) MRC-5 (AID 659); details: MRC-5 cells, luminescence, normalized: DMSO 0%, 10 µM staurosporine 100%; series mostly up to 91.7 µM
Summary of the method: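 MRC-5 fibroblasts, 1500/well; 16 h cpd, 37 °C; Caspase-Glo 3/7, 1 h RT; lumi read. Norm: DMSO = 0%, 10 uM staurosporine = 100%. Hill-fit AC50 from qHTS conc-response.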

[19] = Cellular Toxicity (caspase-3) Mesangial (AID 660); details: mesangial cells, normalized: DMSO 0%, 100 µM tamoxifen 100%; series mostly up to 91.7 µM;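 note: combined caspase 3 and 7 activity read by Caspase-Glo luminescence; cells exposed to compound for 16 h before the caspase read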
Summary of the method: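 AC50 values come from Hill-equation fits of caspase 3/7 activation, measured as Caspase-Glo luminescence in human glomerular mesangial cells exposed to compound for 16 h at 37 °C; 100% set by 100 uM tamoxifen.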

[20] = Cellular Toxicity (caspase-3) SK-N-SH (AID 661); details: SK-N-SH caspase-3 activation, qHTS, DMSO as zero, staurosporine as full; series mostly up to 91.7 µM
Summary of the method: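 Apoptosis readout in SK-N-SH neuroblastoma: Caspase-Glo 3/7 luminescence following 16 hr treatment in complete culture medium. Normalization used DMSO and 10 uM staurosporine controls.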

[21] = Cellular Toxicity (caspase-3) H-4-II-E (AID 663); details: H-4-II-E rat hepatoma; Potency: caspase-3 activation; series mostly up to 92.2 µM;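 note: cells exposed to compound for 16 hr before readout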
Summary of the method: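 H-4-II-E rat hepatoma, 1500 cells/well, 5 hr settle at 37 °C; compound 16 hr, 37 °C, complete medium; Caspase-Glo 3/7, 20 min RT; luminescence. DMSO = 0%, 100 uM tamoxifen = 100%; Hill-equation AC50.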

[22] = Cellular Toxicity (caspase-3) Hek293 (AID 664); details: HEK293 caspase-3 activation, DMSO = 0%, 100 µM tamoxifen = 100%; series mostly up to 92.2 µM;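 note: cells exposed to compound for 16 h at 37 °C before readout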
Summary of the method: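 Apoptosis readout: Caspase-Glo 3/7 signal in human HEK293 cells following 16-hour compound incubation. Responses scaled between DMSO baseline and 100 uM tamoxifen.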

CCCCCCCCCCCC(=O)O
inactive: Potency [1] > 92 µM | Potency [2] > 92 µM | Potency [3] > 92 µM | Potency [4] > 92 µM | Potency [5] | activity change, negative = cytotoxicity [6] -16.1% and -7.4% | Potency [7] | outcome [8] | Potency [9] | Potency [10] | activity change, negative = cytotoxicity [11] -7.81% and -14% | activity change, negative = cytotoxicity [12] -0.623% and 0.657% | outcome [13] | caspase-3 activation [14] -6.31% and -4.32% | outcome [15] | outcome [16] | outcome [17] | outcome [18] | outcome [19] | outcome [20] | Potency [21] | outcome [22]
